TEAD-YAP inh = TEAD-YAP interaction inhibition | inhibition, % at 9.12 µM | AID 1259422 | 640,000 tested, 1.4% active | HEK-TIYL cells, TEAD-Gal4/YAP UAS-luciferase luminescence; in the data active = inhibition above about 32%
MITF inh = inhibitors of human MITF; AlphaScreen MITF homodimerization, bead proximity signal; AID 1259374; inhibition, % at 2.6 µM; 650,000 tested, 0.91% active; in the data active = inhibition above about 50%
Target sequence (O75030 whole entry, looked up): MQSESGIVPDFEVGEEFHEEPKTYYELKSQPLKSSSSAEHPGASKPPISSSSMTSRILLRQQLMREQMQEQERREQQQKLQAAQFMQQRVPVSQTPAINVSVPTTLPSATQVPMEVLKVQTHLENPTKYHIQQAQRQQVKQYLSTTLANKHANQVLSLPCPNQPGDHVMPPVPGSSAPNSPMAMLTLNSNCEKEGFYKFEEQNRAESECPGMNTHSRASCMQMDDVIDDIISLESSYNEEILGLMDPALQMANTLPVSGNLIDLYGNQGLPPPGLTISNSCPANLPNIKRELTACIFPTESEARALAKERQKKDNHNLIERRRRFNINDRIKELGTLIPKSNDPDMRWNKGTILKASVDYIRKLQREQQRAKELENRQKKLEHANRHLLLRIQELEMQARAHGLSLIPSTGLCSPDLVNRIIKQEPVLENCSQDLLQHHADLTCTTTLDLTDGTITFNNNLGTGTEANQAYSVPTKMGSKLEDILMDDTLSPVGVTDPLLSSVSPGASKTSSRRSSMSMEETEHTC
FBW7 activator = human FBW7 E3 ligase activation, primary screen. Q969H0. AlphaScreen FBW7–phospho-cyclin E peptide binding, activator screen. normalized activity (activation), % at 26.1 µM. 650,000 tested, 0.13% active; in the data active = normalized activity above about 1.9%;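 note: purified mutant Fbw7 with reduced substrate affinity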
GPR151 ag = activators of human GPR151. Q8TDV0. PathHunter beta-arrestin GPR151 cells, luminescence. activation, % at 11.2 µM. 650,000 tested, 1% active; in the data active = activation above about 4.9%
GPR151 confirm = human GPR151 activation, confirmation screen; 6,700 tested, under 10 active; shares compounds with GPR151 ag; GPR151 PathHunter beta-arrestin cells, luminescence, 90 min; % of EA-reagent control over plate median; activation, % at 11.2 µM; AID 1508609;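 active = mean percent activation across replicates above the confirmation screen cutoff of 4.91%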
GPR119 ag = GPR119 activation, counter-screen for GPR151 activators. shares compounds with GPR151 ag. GPR119 PathHunter beta-arrestin cells, luminescence, 90 min; 0 = compound-well median, 100 = enzyme-acceptor control. activation, % at 11.2 µM. 6,700 tested, 0.3% active;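 active = mean percent activation in the counterscreen above 29.09%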;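 note: counterscreen on off-target GPR119 to flag nonselective hits from the GPR151 activator screen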
Numbers stand for hits; - = inactive; . = not tested or not shown. This is a sample that favours compounds with a hit; in the whole collection about 3.5% have one here.

SMILES	TEAD-YAP inh	MITF inh	FBW7 activator	GPR151 ag	GPR151 confirm	GPR119 ag
COc1ccc(CNC(=O)C2CCN(C(=O)c3ccc(Br)cc3)CC2)cc1	-	-	-	6.4	-	-
COc1cc2nc(C3CCC3)n(NC(=O)c3ccccc3F)c(=O)c2cc1OC	-	-	-	-	.	.
COc1cccc(CN2CCN(Cc3cccc(OCCO)c3)CC2CCO)c1 (stereo unspecified)	-	-	-	5.2	-	-
COc1ccccc1C1CC(=O)Nc2c1ccc(C)c2C (stereo unspecified)	-	-	-	-	.	.
O=C(Nc1cc(F)cc(F)c1)c1ccc(N2CCCCCC2)c([N+](=O)[O-])c1	-	-	-	-	.	.
COC(=O)C1=C(C)NC2=C(C(=O)CCC2)C1c1cccc(Oc2ccccc2)c1 (stereo unspecified)	-	-	-	-	.	.
Cc1ccccc1OCC(=O)Nc1nc(-c2ccccc2)cs1	-	-	-	-	.	.
CC(C)N1CCc2c(sc(NC(=O)CCOc3ccccc3)c2C(N)=O)C1	-	-	-	-	.	.
Cc1ccc(C2=C/C(=C/c3ccc(Cl)cc3)C(=O)O2)cc1	-	-	-	-	.	.
Cc1nc(C)n(-c2ccc(Nc3nccc(-c4cc(F)cc(-c5cn[nH]c5)c4)n3)cc2)n1	-	-	-	-	.	.
CC1CCN(C(C)(C)C)CC1=O (stereo unspecified)	-	-	-	-	.	.
Cc1cccc(NC(c2cccc(O)c2)c2ccc3ccc(C)nc3c2O)n1 (stereo unspecified)	-	-	-	-	.	.
CC#CCN1C(=O)NC(CCc2ccccc2)(C2CCN(C(=O)C#CC)CC2)C1=O (stereo unspecified)	-	-	-	7.0	-	-
COc1cccc(/C=C/C(=O)Nc2ccc3nc(N4CCCCC4)cc(C)c3c2)c1OC	-	-	-	5.4	-	-
Cc1nnsc1C(=O)N(C)c1ccccc1	-	-	-	8.2	-	-
COC(=O)c1nnn(CC(=O)Nc2cccc(C)c2)c1C(=O)OC	-	-	-	-	.	.
C1=C(c2nc3ccc(-c4ccncc4)cc3[nH]2)CCOc2ccccc21	-	-	-	10	-	-
Cc1ccc2c(c1)CC(C)N2S(=O)(=O)c1nnc(NC(=O)c2ccccc2F)s1 (stereo unspecified)	-	-	-	8.5	-	-
CC(=O)c1cccc(NC(=O)CN(CCc2ccccc2)S(=O)(=O)c2ccc(C)cc2)c1	-	-	-	-	.	.
CCN(CC)CCN(C(=O)c1ccc(Cl)cc1)c1nc2ccccc2s1	-	-	-	-	.	.
CCCCNC(=O)CSc1nc2n[nH]c(C)c2c(=N)n1-c1ccccc1CC	-	-	-	5.9	-	-
Cc1ccc(SCC(=O)Nc2cccc3ncccc23)cc1	-	-	-	6.0	-	-
O=C(Nc1ccc(C(F)(F)F)cc1)c1ccc(NCCc2ccccc2)c([N+](=O)[O-])c1	-	-	-	-	.	.
N#Cc1nc(-c2ccccc2)oc1NCCCn1ccnc1	-	-	-	-	.	.
COc1ccc(C(=O)NC2CC2)cc1OC1CCN(C2Cc3ccccc3C2)CC1	-	-	-	11.3	-	-
SMILES	TEAD-YAP inh	MITF inh	FBW7 activator	GPR151 ag	GPR151 confirm	GPR119 ag
O=C(/C=C/c1ccc([N+](=O)[O-])cc1)Nc1ccccc1Cl	-	-	-	7.4	-	-
Cc1cc([N+](=O)[O-])ccc1-c1ccc(C(=O)NC(C)(C)C)o1	-	-	-	7.7	-	-
CC(CCc1ccccc1)NC(=O)Cn1c(CO)nc2ccccc21 (stereo unspecified)	-	-	-	6.2	-	-
O=C(CN1C(=O)/C(=C\c2ccccc2)Oc2ccccc21)NC1CCCCC1	-	-	-	-	.	.
CC1CC(C)CN(c2ccc(N3C(=O)CC(C)C3=O)cc2[N+](=O)[O-])C1 (stereo unspecified)	-	-	-	6.5	-	-
Cc1ccc(C2=CC(c3ccc(F)cc3)n3ncnc3N2)cc1 (stereo unspecified)	-	-	-	-	.	.
COC(=O)NNC(=S)NCc1ccc(C)cc1	-	-	-	5.6	-	-
CS(=O)(=O)c1ccc2nc(NC(=O)CS(=O)(=O)c3ccc(Cl)cc3)sc2c1	-	-	-	5.4	-	-
COc1ccc(-c2nc3ccccc3c(=O)n2NC(=O)c2ccccc2OC)cc1OC	-	-	-	-	.	.
CN(C)c1ncc(CN2CCN(CCc3ccccc3)C(CCO)C2)s1 (stereo unspecified)	-	-	-	9.8	-	-
CCOc1cc(CN2CCCCC2)ccc1OC	-	-	-	-	.	.
Cc1ccc(N(CC(=O)N2CCOCC2)S(=O)(=O)c2ccccc2)cc1	-	-	-	9.1	-	-
Cc1nnsc1C(=O)N/N=C/c1ccccc1	-	-	-	-	.	.
CO[C@@H]1COC(=O)[C@H](COCc2ccccc2)NC(=O)C/C=C/[C@@H](C)[C@H](OC)COC(=O)[C@H](C)NC(=O)C/C=C/C1C (stereo partly specified)	.	-	-	4.9	-	-
COc1ccccc1-c1nnc(SCC(=O)N(C)C)n1C	-	-	-	-	.	.
C=CCOc1c(Cl)cc(/C=c2\sc3n(c2=O)C(c2ccc(OCC)cc2)C(C(=O)OCC)=C(C)N=3)cc1Cl (stereo unspecified)	-	-	-	-	.	.
COc1ccc(S(=O)(=O)N2CCCCC2)cc1[N+](=O)[O-]	-	-	-	5.0	-	-
COc1ccc(C(=O)Nn2c(C3CC3)nc3cc(OC)c(OC)cc3c2=O)c(OC)c1	-	-	-	5.9	-	-
O=S(=O)(Nc1cccc2cn[nH]c12)c1ccc(F)cc1	-	-	-	-	.	.
Cc1cc(=O)[nH]c(-n2nc(C3CC3)cc2NC(=O)Cc2ccccc2)n1	-	-	-	-	.	.
CCOc1ccccc1NS(=O)(=O)c1ccc(Br)c(OC)c1	-	-	-	-	.	.
Cc1ccc(N(CC(=O)N2CCCCCC2)S(=O)(=O)c2ccccc2)cc1C	-	-	-	5.8	-	-
CCOC(=O)c1c(NC(=O)CSc2nnc(CNC(=O)Cc3ccccc3)n2Cc2ccccc2)sc2c1CCCCC2	-	-	-	-	.	.
COc1cccc(CNC(=O)c2cc3ccc(-c4cn[nH]c4)cc3n2CCCO)c1	-	-	-	5.5	-	-
CSc1nc2ccc(NC(=O)CN3C(=O)c4ccccc4C3=O)cc2s1	-	-	-	-	.	.
SMILES	TEAD-YAP inh	MITF inh	FBW7 activator	GPR151 ag	GPR151 confirm	GPR119 ag
c1cc2c(cc1NC1C3CC4CC(C3)CC1C4)OCO2 (stereo unspecified)	-	-	-	-	.	.
O=C(CSC(=S)N1CCCCC1)c1ccc([N+](=O)[O-])cc1	-	-	-	6.1	-	-
CCC(C)NCC(=O)Nc1cccc(C)c1 (stereo unspecified)	-	-	-	-	.	.
COc1ccc(NC(=O)CC2CCCCC2)cc1Cl	-	-	-	-	.	.
Cn1c(=O)n(CC(=O)NCc2ccc(F)cc2)c2cccnc21	-	-	-	10.1	-	-
O=c1[nH]c(O)c(C=Nc2ccc(F)c(F)c2)c(=O)[nH]1	-	-	-	13.1	-	-

High-throughput results (PubChem)
